Laboratory results as given in PubChem BioAssay (Tox21).
“And” between values parts separate entries of the source, which are not always exact repeats. Identical values can stand only once. Inconclusive results are not listed. Entries that show only a call come without a potency. A structure can be active in one record and inactive in another. The source made the active and inactive calls. Calls come from the whole dose curve; as a rule, active = well fitted curve in the direction sought with a large enough effect in the repeat runs; inconclusive = weak or mixed curves; inactive = no such curve, though single readings can be large; an effect the other way counts as inactive or inconclusive.

Assay: A CellTox Green Cytotoxicity Assay to monitor cytotoxicity in HEK293 cells - 16 hour (AID 1224888); note: nearly all actives have a fitted effect of over 35% in size
Conditions: CellTox Green fluorescence; series mostly up to 76.8 µM
Procedure, shortened: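 Nonlytic real-time cytotoxicity: HEK293 + CellTox Green reagent plated, 5 h preincubation, pintool compound addition (23 nL in DMSO), 37 C for 40 h, fluorescence measured at successive time points.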

SMILES | Potency
Nn1cnnc1 | inactive
CCCCC(CC)COC(=O)Cl (stereo not drawn) | inactive
CCCCCCCCOC(=O)c1ccccc1C(=O)OCCCCCCCC | inactive
COC(=O)c1sccc1S(=O)(=O)NC(=O)Nc1nc(C)nc(OC)n1 | inactive
COP(=S)(OC)Oc1cc(Cl)c(Cl)cc1Cl | inactive
O=c1oc2ccccc2c(O)c1C(CC(O)c1ccc(-c2ccc(Br)cc2)cc1)c1ccccc1 (stereo not drawn) | inactive
CCC(C)c1cc([N+](=O)[O-])cc([N+](=O)[O-])c1O (stereo not drawn) | inactive
CC(C)=CC1C(C(=O)OCc2coc(Cc3ccccc3)c2)C1(C)C (stereo not drawn) | inactive
N#CC(Br)Br | inactive
CCN(CC)C(=O)/C(Cl)=C(\C)OP(=O)(OC)OC | inactive
CC(C)(c1cc(Cl)c(O)c(Cl)c1)c1cc(Cl)c(O)c(Cl)c1 | inactive
CCCCCCOC(=O)c1ccccc1C(=O)OCCCCCC | inactive
O=P(Oc1ccccc1)(Oc1ccccc1)Oc1ccccc1 | inactive
Oc1ccc(-c2ccccc2)cc1 | inactive
CC(C)(C)c1ccccc1O | inactive
CCCCCCCCCCCOC(=O)c1ccccc1C(=O)OCCCCCCCCCCC | inactive
C[C@]12CCC(=O)C(O)=C1CC[C@@H]1[C@@H]2CC[C@]2(C)C(=O)CC[C@@H]12 | inactive
CCCCN(CC)c1c([N+](=O)[O-])cc(C(F)(F)F)cc1[N+](=O)[O-] | inactive

SMILES | Potency
Cc1ccc(OP(=O)(Oc2ccc(C)cc2)Oc2ccc(C)cc2)cc1 | inactive
CC(C)NC(C)C | inactive
CCOP(=S)(OCC)O/N=C(\C#N)c1ccccc1 | inactive
Cc1ccc2c(c1N)C(=O)c1ccccc1C2=O | inactive
O=S(=O)(Oc1ccc(Cl)cc1)c1ccc(Cl)cc1 | inactive
COP(=S)(OC)Oc1ccc([N+](=O)[O-])cc1 | inactive
OCC(O)CO | inactive
CCOCN(C(=O)CCl)c1c(C)cccc1CC | inactive
C=CC(=O)OCCO | inactive
Nc1ccc(-c2ccc(N)c(N)c2)cc1N | inactive
c1ccc(-c2cccc(-c3ccccc3)c2)cc1 | inactive
Brc1ccc(Oc2cc(Br)c(Br)cc2Br)c(Br)c1 | inactive
NNC(=S)NN | inactive
CCCCCCCCC(=O)NCc1ccc(O)c(OC)c1 | inactive
CCOc1cc(C=O)ccc1O | inactive
CCCCNC(=O)n1c(NC(=O)OC)nc2ccccc21 | inactive
Cc1cc(C)cc(C)c1 | inactive

Assay: qHTS RealTime-Glo MT Cell Viability Assay in HepG2 cells - 0 hour (AID 1224889); note: nearly all actives have a fitted effect of over 50% in size; note: potency is the fitted concentration of half-maximal effect
Conditions: RealTime-Glo luminescence; series mostly up to 76.8 µM
Procedure, shortened: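 Compound treatment began 5 h after plating HepG2 cells (600/well) with NanoLuc luciferase and prosubstrate. Plates stayed at 37 C for 40 h; luminescence was captured at six time points, 0 h through 40 h.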

SMILES | Potency
Nn1cnnc1 | inactive
CCCCC(CC)COC(=O)Cl (stereo not drawn) | inactive
CCCCCCCCOC(=O)c1ccccc1C(=O)OCCCCCCCC | inactive
COC(=O)c1sccc1S(=O)(=O)NC(=O)Nc1nc(C)nc(OC)n1 | inactive
COP(=S)(OC)Oc1cc(Cl)c(Cl)cc1Cl | inactive
O=c1oc2ccccc2c(O)c1C(CC(O)c1ccc(-c2ccc(Br)cc2)cc1)c1ccccc1 (stereo not drawn) | 20.7 µM (active) and 21.3 µM (active)
CCC(C)c1cc([N+](=O)[O-])cc([N+](=O)[O-])c1O (stereo not drawn) | inactive
CC(C)=CC1C(C(=O)OCc2coc(Cc3ccccc3)c2)C1(C)C (stereo not drawn) | inactive
N#CC(Br)Br | inactive
CCN(CC)C(=O)/C(Cl)=C(\C)OP(=O)(OC)OC | inactive
CC(C)(c1cc(Cl)c(O)c(Cl)c1)c1cc(Cl)c(O)c(Cl)c1 | inactive
CCCCCCOC(=O)c1ccccc1C(=O)OCCCCCC | inactive
Oc1cc(Cl)ccc1Oc1ccc(Cl)cc1Cl | inactive
O=P(Oc1ccccc1)(Oc1ccccc1)Oc1ccccc1 | inactive
Oc1ccc(-c2ccccc2)cc1 | inactive
CC(C)(C)c1ccccc1O | inactive
CCCCCCCCCCCOC(=O)c1ccccc1C(=O)OCCCCCCCCCCC | inactive
C[C@]12CCC(=O)C(O)=C1CC[C@@H]1[C@@H]2CC[C@]2(C)C(=O)CC[C@@H]12 | 21.9 µM (active) and inactive
CCCCN(CC)c1c([N+](=O)[O-])cc(C(F)(F)F)cc1[N+](=O)[O-] | inactive

SMILES | Potency
Cc1ccc(OP(=O)(Oc2ccc(C)cc2)Oc2ccc(C)cc2)cc1 | inactive
CC(C)Oc1cc(-n2nc(C(C)(C)C)oc2=O)c(Cl)cc1Cl | inactive
CC(C)NC(C)C | inactive
CCOP(=S)(OCC)O/N=C(\C#N)c1ccccc1 | inactive
Cc1ccc2c(c1N)C(=O)c1ccccc1C2=O | inactive
O=S(=O)(Oc1ccc(Cl)cc1)c1ccc(Cl)cc1 | inactive
COP(=S)(OC)Oc1ccc([N+](=O)[O-])cc1 | inactive
OCC(O)CO | inactive
CCOCN(C(=O)CCl)c1c(C)cccc1CC | inactive
C=CC(=O)OCCO | inactive
Nc1ccc(-c2ccc(N)c(N)c2)cc1N | inactive
c1ccc(-c2cccc(-c3ccccc3)c2)cc1 | inactive
Brc1ccc(Oc2cc(Br)c(Br)cc2Br)c(Br)c1 | inactive
O=Cc1ccco1 | inactive
NNC(=S)NN | inactive
CCCCCCCCC(=O)NCc1ccc(O)c(OC)c1 | inactive
CCOc1cc(C=O)ccc1O | inactive
CCCCNC(=O)n1c(NC(=O)OC)nc2ccccc21 | inactive
Cc1cc(C)cc(C)c1 | inactive
